Measured values reported in PubChem BioAssay (EPA / NIEHS).
The source made the active and inactive calls. How the source made its calls: active means hit-call score of the fitted dose curve at least 0.9, where 1 is the maximum; inactive means score below 0.9.

Read-out: Plasminogen activator inhibitor-1 (PAI1), SERPINE1 (gene 5054)
Assay: BSK_BE3C_PAI1: BioMAP Diversity Plus: BE3C Assay for Plasminogen activator inhibitor-1 (PAI1) Biomarker Activity (AID 2283037)
Details: primary human bronchial epithelial cells; actives raise or lower the signal
Experimental: BSK_BE3C is a cell-based, multiplexed-readout assay that uses bronchial epithelial cell, a human lung primary cell, with measurements taken at 24 hours after chemical dosing in a 96-well plate.BSK_BE3C_PAI1 is an assay component measured in the BSK_BE3C assay. It measures PAI-1 antibody related to regulation of gene expression using ELISA technology.Data from the assay component BSK_BE3C_PAI1 was analyzed into 1 assay endpoint. This assay endpoint, BSK_BE3C_PAI1, was analyzed with bidirectional fitting relative to DMSO as the negative control and baseline of activity. Using a type of binding reporter, gain or loss-of-signal activity can be used to understand changes in the signaling as they relate to the gene SERPINE1. Furthermore, this assay endpoint can be referred to as a primary readout, because this assay has produced multiple assay endpoints where this one serves a signaling function. To generalize the intended target to other relatable targets, this assay endpoint is annotated to the cytokine intended target family, where the subfamily is plasmogen activator inhibitor.
The levels of cell surface (or secreted, indicated by the prefix "s") biomarker endpoints were measured by ELISA. Overt cytotoxicity to cells in confluent adherent cultures (all systems other than the BT system) was assessed by measuring total protein levels using sulforhodamine B (SRB) staining in parallel cultures at the time of biomarker measurements, indicated as SRB endpoints. For proliferation assays for adherent cell types, individual cell types are cultured at sub-confluence and relative cell numbers quantified by SRB staining at time points optimized for each system (48 h: 3C and CASM3C systems; 72 h: BT and HDF3CGF systems; 96 h: SAg system). SRB was performed by staining cells with 0.1% SRB after fixation with 10% TCA and reading wells at 560 nm.Viability and proliferation of PBMC (T cells) was quantified by Alamar Blue reduction for the SAg and BT systems. For PBMC viability (referred to as PBMC Cytotoxicity within the assay endpoint names), cells were plated (75,000/well in a 96-well plate) and then chemical samples added for 1 h before addition of activators, SEB and TSST-1 (20 ng/mL final concentration each). Cells were incubated for 90 h. Then, Alamar Blue (20 uL/well) (Invitrogen, Cat DAL1100) was added for 6 h, and the plates were read with a fluorescence microplate reader at 546/580 nm (excitation/emission). For PBMC proliferation, cells were plated and activated as above but incubated for only 16 h prior to addition of Alamar Blue. Plates were read after 6 h.

Compound | outcome | AC50
CCNc1nc(N)nc(Cl)n1 | inactive | 
CCCCOCCOCCOCc1cc2c(cc1CCC)OCO2 | inactive | 
COC(=O)c1c(Cl)nn(C)c1S(=O)(=O)NC(=O)Nc1nc(OC)cc(OC)n1 | inactive | 
S=C([S-])NCCNC(=S)[S-].[Mn+2] | inactive | 
OB(O)O | inactive | 
CCN(Cc1c(F)cccc1Cl)c1c([N+](=O)[O-])cc(C(F)(F)F)cc1[N+](=O)[O-] | inactive | 
CCN(CC)C(=O)c1cccc(C)c1 | inactive | 
COC(=O)c1ccc(CNS(C)(=O)=O)cc1S(=O)(=O)NC(=O)Nc1nc(OC)cc(OC)n1 | inactive | 
CCCCC(CC)CN1C(=O)C2C3C=CC(C3)C2C1=O (stereo not given) |  | 28.1 µM (active)
CCCOC(=O)c1ccc(C(=O)OCCC)nc1 | inactive | 
O=C(Nc1ccc([N+](=O)[O-])cc1Cl)c1cc(Cl)ccc1O | inactive | 
CCOC(=O)C(C)Oc1ccc(Oc2nc3ccc(Cl)cc3o2)cc1 (stereo not given) |  | 33.5 µM (active)
c1ccc2[nH]c(-c3cscn3)nc2c1 | inactive | 
CCSC(=O)N(CC(C)C)CC(C)C | inactive | 
CCCN(CCC)c1c([N+](=O)[O-])cc(C(F)(F)F)c(N)c1[N+](=O)[O-] |  | 36.2 µM (active)
CC(=O)S[C@@H]1CC2=CC(=O)CC[C@]2(C)[C@H]2CC[C@@]3(C)[C@@H](CC[C@@]34CCC(=O)O4)[C@H]12 | inactive | 
CC1(C)C(C=C(Cl)Cl)C1C(=O)OCc1cccc(Oc2ccccc2)c1 (stereo not given) | inactive | 
c1ccc(Nc2ccccc2)cc1 | inactive | 
N[C@@H](Cc1cc(I)c(Oc2ccc(O)c(I)c2)c(I)c1)C(=O)O |  | 18.8 µM (active)
CC(=O)[C@H]1CC[C@H]2[C@@H]3CCC4=CC(=O)CC[C@]4(C)[C@H]3CC[C@]12C | inactive | 

Compound | outcome | AC50
C#C[C@]1(O)CC[C@H]2[C@@H]3CCC4=CC(=O)CC[C@@H]4[C@H]3CC[C@@]21CC | inactive | 
CC(C)(C)[C@@H](O)[C@@H](Cc1ccc(Cl)cc1)n1cncn1 | inactive | 
CCCCOC(=O)C(C)Oc1ccc(Oc2ccc(C(F)(F)F)cn2)cc1 (stereo not given) | inactive | 
CCCOC(=O)NCCCN(C)C | inactive | 
O=C(c1ccc(O)cc1O)c1ccc(O)cc1O |  | 34.6 µM (active)
CCOC(=O)NCCOc1ccc(Oc2ccccc2)cc1 | inactive | 
CN(C)C(=O)Nc1ccc(Cl)c(Cl)c1 | inactive | 
CCCCC(CC)COC(=O)c1ccccc1C(=O)O (stereo not given) | inactive | 
CCCN(CCC)C(=O)SCC | inactive | 
CC(C)CCCCCCc1ccc(O)cc1 |  | 31 µM (active)
CSC(=O)c1cccc2nnsc12 | inactive | 
COc1nc(C)nc(NC(=O)NS(=O)(=O)c2ccccc2OCCCl)n1 | inactive | 
O=C(O)C1(C(=O)Nc2ccc(Cl)cc2Cl)CC1 | inactive | 
CCCCCOC(=O)COc1cc(N2C(=O)C3=C(CCCC3)C2=O)c(F)cc1Cl | inactive | 
CCOC(=O)[C@H](C)Oc1ccc(Oc2nc3ccc(Cl)cc3o2)cc1 |  | 3.97 µM (active)
CCC(C)OC(=O)N1CCCCC1CCO (stereo not given) | inactive | 
C[C@]12C[C@H](O)[C@H]3[C@@H](CCC4=CC(=O)CC[C@@]43C)[C@@H]1CC[C@@H]2C(=O)CO | inactive | 
COC(=O)c1ccccc1C(=O)O | inactive | 
S=C(S)NCCNC(=S)S.[Mn+2].[S-]C([S-])=NCCN=C([S-])[S-].[Zn+2] | inactive | 
CCOC(=O)C(C)Oc1ccc(Oc2cnc3cc(Cl)ccc3n2)cc1 (stereo not given) | inactive | 
